Source: paper PMC5700166
Numbering of substitutions follows the chain as printed.

How the values were obtained:
Assay in all cases: protein-binding microarray (PBM); PBM: ~300 nM protein, 6 mM HEPES pH 7.8, 80 mM KCl, 0.5 mM EDTA, 0.5 mM EGTA, 6% glycerol, 35 ng/ul poly-dIdC, 1% milk, 1 h, room temperature; Ap Aiptasia and Nv Nematostella (sea anemones) / Co Capsaspora / Aq Amphimedon (sponge) / Dm Drosophila / Hu human; RHD is the Rel homology domain; high values mean tight binding
Details in all cases: dsDNA, one strand shown
GST-Ap-NF-kB RHD = biological target: T1, GST-Ap-NF-kB RHD (Exaiptasia pallida (Aiptasia), UniProt A0A913YAJ5 2-422)
T1 sequence: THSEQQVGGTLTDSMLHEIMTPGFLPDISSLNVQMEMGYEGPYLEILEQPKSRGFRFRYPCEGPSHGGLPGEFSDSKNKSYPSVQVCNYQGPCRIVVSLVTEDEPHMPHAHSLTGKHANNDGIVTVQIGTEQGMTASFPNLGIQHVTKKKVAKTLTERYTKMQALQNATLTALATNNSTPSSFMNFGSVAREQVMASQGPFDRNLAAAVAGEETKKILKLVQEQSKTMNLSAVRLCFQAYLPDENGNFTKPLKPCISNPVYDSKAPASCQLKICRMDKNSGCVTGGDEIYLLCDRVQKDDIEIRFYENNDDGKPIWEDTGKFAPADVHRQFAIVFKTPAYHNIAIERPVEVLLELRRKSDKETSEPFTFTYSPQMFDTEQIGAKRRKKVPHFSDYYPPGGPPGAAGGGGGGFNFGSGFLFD

[1] = biological target: T2, GST-Nv-NF-kB (Cys allele) (Nematostella vectensis, UniProt E5G601 2-411)
T2 sequence: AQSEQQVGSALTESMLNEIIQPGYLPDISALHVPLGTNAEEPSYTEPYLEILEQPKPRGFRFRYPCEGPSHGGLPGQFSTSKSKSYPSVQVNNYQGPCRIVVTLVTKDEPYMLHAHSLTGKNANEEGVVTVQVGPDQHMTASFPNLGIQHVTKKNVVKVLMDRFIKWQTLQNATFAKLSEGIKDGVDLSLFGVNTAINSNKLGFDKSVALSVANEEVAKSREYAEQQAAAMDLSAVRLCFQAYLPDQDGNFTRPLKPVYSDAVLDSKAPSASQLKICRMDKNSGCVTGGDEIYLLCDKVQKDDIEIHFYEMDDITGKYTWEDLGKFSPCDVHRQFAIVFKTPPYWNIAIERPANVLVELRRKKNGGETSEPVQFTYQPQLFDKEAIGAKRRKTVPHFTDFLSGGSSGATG

[2] = biological target: T3, GST-Nv-NF-kB (Ser allele) (Nematostella vectensis, UniProt A7UNT2 2-411)
T3 sequence: T2 sequence with Q21R, C66S, S207N, E215Q, V217A, E225K, A268E, D399E

GST-Co-NF-kB = biological target: T4, GST-Co-NF-kB (Capsaspora owczarzaki, UniProt F1ARL5 200-546)
T4 sequence: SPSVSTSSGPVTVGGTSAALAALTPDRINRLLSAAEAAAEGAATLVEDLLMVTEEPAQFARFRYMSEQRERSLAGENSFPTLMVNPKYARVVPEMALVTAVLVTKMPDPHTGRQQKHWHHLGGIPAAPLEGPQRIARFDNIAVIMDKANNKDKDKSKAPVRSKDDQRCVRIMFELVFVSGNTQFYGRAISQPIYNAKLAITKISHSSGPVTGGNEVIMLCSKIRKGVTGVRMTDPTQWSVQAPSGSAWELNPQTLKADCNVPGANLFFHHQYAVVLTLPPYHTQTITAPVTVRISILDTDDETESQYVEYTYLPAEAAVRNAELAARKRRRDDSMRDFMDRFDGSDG

GST-Dm-Relish = biological target: T5, GST-Dm-Relish (Drosophila melanogaster, UniProt Q94527 99-473)
T5 sequence: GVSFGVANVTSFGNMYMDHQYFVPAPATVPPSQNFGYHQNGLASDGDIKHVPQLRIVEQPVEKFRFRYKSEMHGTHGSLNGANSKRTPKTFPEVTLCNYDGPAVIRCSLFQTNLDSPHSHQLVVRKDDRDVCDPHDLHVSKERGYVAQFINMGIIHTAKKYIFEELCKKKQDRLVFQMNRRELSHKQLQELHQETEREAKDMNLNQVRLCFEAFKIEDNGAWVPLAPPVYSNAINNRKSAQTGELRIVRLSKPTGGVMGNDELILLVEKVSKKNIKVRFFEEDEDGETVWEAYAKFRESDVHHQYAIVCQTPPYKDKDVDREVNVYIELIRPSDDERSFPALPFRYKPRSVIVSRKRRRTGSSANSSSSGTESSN

GST-Aq-NF-kB = biological target: T6, GST-Aq-NF-kB (Amphimedon queenslandica, UniProt A9Y5G7 2-389)
T6 sequence: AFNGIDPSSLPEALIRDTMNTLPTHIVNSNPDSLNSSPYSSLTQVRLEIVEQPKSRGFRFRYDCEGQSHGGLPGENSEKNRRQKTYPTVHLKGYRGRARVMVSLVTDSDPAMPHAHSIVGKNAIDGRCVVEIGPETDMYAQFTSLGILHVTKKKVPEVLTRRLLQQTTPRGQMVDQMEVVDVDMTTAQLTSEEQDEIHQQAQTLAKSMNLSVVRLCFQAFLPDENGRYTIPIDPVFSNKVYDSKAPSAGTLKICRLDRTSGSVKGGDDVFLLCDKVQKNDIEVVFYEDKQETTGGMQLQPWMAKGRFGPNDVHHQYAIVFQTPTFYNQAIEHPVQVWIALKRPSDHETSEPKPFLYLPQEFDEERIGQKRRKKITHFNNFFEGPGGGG

GST-Hu-p50 = GST-Hu-p50 (Homo sapiens, UniProt P19838 7-356)
GST-Hu-p50, sequence (P19838 7-356): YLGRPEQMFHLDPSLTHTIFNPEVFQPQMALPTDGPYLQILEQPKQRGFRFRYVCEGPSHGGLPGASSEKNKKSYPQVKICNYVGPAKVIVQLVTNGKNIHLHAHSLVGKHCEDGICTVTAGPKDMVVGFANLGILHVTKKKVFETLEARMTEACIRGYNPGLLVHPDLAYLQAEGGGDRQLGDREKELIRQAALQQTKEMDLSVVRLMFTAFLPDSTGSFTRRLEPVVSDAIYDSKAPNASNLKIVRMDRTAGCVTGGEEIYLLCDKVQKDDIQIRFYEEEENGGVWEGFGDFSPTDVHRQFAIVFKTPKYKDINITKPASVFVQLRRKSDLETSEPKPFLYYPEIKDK

Sequence | binding signal (GST-Ap-NF-kB RHD) [z-score] | binding signal [1] [z-score] | binding signal [2] [z-score] | binding signal (GST-Co-NF-kB) [z-score] | binding signal (GST-Dm-Relish) [z-score] | binding signal (GST-Aq-NF-kB) [z-score] | binding signal (GST-Hu-p50) [z-score]
CCGATTAACATCAGGGGAATTACTGATGTTAATCGGGTCTTGATTCGCTTGACGCTGCTG | 8.73 | 10.6 | 10.2 | 7.45 | 10.2 | 8.27 | 7.09
CCGATTAACATCAAGGGGGGATGTGATGTTAATCGGGTCTTGATTCGCTTGACGCTGCTG | 5.69 | 4.01 | 5.38 | 4.75 | 4.07 | 4.34 | 4.32
CCGATTAACATCAAGTTTCCCCATGATGTTAATCGGGTCTTGATTCGCTTGACGCTGCTG | 6.19 | 6.87 | 9.07 | 9.1 | 2.4 | 5.26 | 5.62
CCGATTAACATCAAACTACCCCCTGATGTTAATCGGGTCTTGATTCGCTTGACGCTGCTG | 5.45 | 4.01 | 4.35 | 5.82 | 2.49 | 4.3 | 4.12
CCGATTAACATCAAACTTCCCCGTGATGTTAATCGGGTCTTGATTCGCTTGACGCTGCTG | 6.81 | 8.41 | 8.97 | 8.65 | 7.92 | 7.04 | 6.45
CCGATTAACATCAGGGGGATTACTGATGTTAATCGGGTCTTGATTCGCTTGACGCTGCTG | 8.76 | 7.64 | 8.21 | 5.85 | 9.03 | 6.92 | 7.22
CCGATTAACATCAGGGTAAGTACTGATGTTAATCGGGTCTTGATTCGCTTGACGCTGCTG | 2.48 | 3.05 | 2.93 | 1.85 | 7.08 | 5.82 | 2.3
CCGATTAACATCAAAATTCCCAGTGATGTTAATCGGGTCTTGATTCGCTTGACGCTGCTG | 3.76 | 5.07 | 4.98 | 4.87 | 5.12 | 4.23 | 4.24
CCGATTAACATCAGGGGACGTACTGATGTTAATCGGGTCTTGATTCGCTTGACGCTGCTG | 4.18 | 3.48 | 3.58 | 2.33 | 6.95 | 4.39 | 3.75
CCGATTAACATCAGGGGGCTATATGATGTTAATCGGGTCTTGATTCGCTTGACGCTGCTG | 3.62 | 3.23 | 2.2 | 1.85 | 2.75 | 3.69 | 3.35
CCGATTAACATCAAAATAGTCCCTGATGTTAATCGGGTCTTGATTCGCTTGACGCTGCTG | 7.45 | 7.77 | 7.5 | 2.01 | 4.37 | 6.34 | 5.5
CCGATTAACATCAGAATTCCCGATGATGTTAATCGGGTCTTGATTCGCTTGACGCTGCTG | 3.78 | 4.69 | 4.3 | 3.92 | 2.59 | 3.28 | 3.21
CCGATTAACATCAGTTTTCCCCATGATGTTAATCGGGTCTTGATTCGCTTGACGCTGCTG | 6.49 | 7.03 | 9.09 | 9.45 | 3.42 | 4.82 | 5.76
CCGATTAACATCAACATTACCCCTGATGTTAATCGGGTCTTGATTCGCTTGACGCTGCTG | 2.39 | 2.88 | 3.43 | 4.07 | 1.42 | 2.86 | 3.24
CCGATTAACATCAAGGGGAATTCTGATGTTAATCGGGTCTTGATTCGCTTGACGCTGCTG | 10.3 | 11.3 | 12.1 | 6.89 | 8.49 | 8.42 | 7.65
CCGATTAACATCAAGGGGGGAATTGATGTTAATCGGGTCTTGATTCGCTTGACGCTGCTG | 7.34 | 7.02 | 7.25 | 7.24 | 5.11 | 5.89 | 6.3
CCGATTAACATCAGGAATTACCCTGATGTTAATCGGGTCTTGATTCGCTTGACGCTGCTG | 4.56 | 7.58 | 4.97 | 2.62 | 6.61 | 8.34 | 4.51
CCGATTAACATCACTATTCCCCCTGATGTTAATCGGGTCTTGATTCGCTTGACGCTGCTG | 5.37 | 6.24 | 7.08 | 7.68 | 3.2 | 4.96 | 5.82
CCGATTAACATCAATACTCCCCCTGATGTTAATCGGGTCTTGATTCGCTTGACGCTGCTG | 6.61 | 5.41 | 6.73 | 8.03 | 3.95 | 4.97 | 6.4
CCGATTAACATCAAAGACCCCCCTGATGTTAATCGGGTCTTGATTCGCTTGACGCTGCTG | 6.11 | 4.15 | 4.24 | 3.36 | 7.07 | 5.33 | 4.3
CCGATTAACATCAGGGGGGTGTATGATGTTAATCGGGTCTTGATTCGCTTGACGCTGCTG | 3.69 | 3.97 | 4.14 | 4.29 | 4.17 | 4.24 | 3.91
CCGATTAACATCAATATTCCCCCTGATGTTAATCGGGTCTTGATTCGCTTGACGCTGCTG | 8.39 | 9.05 | 10 | 10.4 | 6.05 | 7.05 | 7.24
